This note sets out measurements from the supplement of paper PMC11555231.

The target of the test is PADI4, Q9UM07. Kind of test: log2 enrichment score relative to parent PADI4_3 peptide (binding to PADI4); higher = tighter binding than parent. The settings on record: CaCl2: 10 mM. The method, then: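 Deep mutational scan of the cyclic peptide PADI4_3 (ClAc-D-Tyr1 initiator, thioether-cyclised to Cys12, C-terminal Gly plus HA tag, mRNA-displayed). Positions 2-11 were each randomised by NNK codons; Met was reprogrammed as N-methyl-alanine (MeA). One round of equilibrium panning against bead-immobilised human PADI4 (100 nM, 10 mM CaCl2, RT). Log2 enrichment (bound/input frequency) relative to the parent sequence (0 = parent), mean of three independent selections.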
Chain of PADI4, Q9UM07 (Q9UM07 whole entry): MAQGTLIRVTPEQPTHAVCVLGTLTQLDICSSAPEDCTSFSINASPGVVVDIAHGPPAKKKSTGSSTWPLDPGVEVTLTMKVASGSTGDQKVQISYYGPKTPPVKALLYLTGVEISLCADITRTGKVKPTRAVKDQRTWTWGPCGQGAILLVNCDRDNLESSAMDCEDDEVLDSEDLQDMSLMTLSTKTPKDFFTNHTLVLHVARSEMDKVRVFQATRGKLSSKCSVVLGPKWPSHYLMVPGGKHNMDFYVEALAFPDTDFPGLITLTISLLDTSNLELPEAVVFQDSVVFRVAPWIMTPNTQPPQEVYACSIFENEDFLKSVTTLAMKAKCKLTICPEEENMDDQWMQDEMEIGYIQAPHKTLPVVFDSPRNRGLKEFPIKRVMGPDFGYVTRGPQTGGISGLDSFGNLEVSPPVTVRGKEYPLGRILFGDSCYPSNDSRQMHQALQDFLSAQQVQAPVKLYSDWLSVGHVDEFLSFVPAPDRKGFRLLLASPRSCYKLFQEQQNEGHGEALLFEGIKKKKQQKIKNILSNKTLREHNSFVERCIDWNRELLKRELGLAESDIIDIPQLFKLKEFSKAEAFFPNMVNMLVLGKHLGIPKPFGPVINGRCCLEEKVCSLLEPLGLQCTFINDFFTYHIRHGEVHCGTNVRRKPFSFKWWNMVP
For the molecule YRDHHERHPKYCG [PADI4_3_Y6E Y6E], the log2 enrichment score is -1.85.
Take YRDHHYRHPKYCG [PADI4_3_R7R R7R]: the log2 enrichment score is 0.
For YRDHHYRHPCYCG [PADI4_3_K10C K10C] the value was -2.06; for YRDHHYRHPSYCG [PADI4_3_K10S K10S], -1.42.
Take YRDHHYRHPKECG [PADI4_3_Y11E Y11E]: the log2 enrichment score is -4.21.
Take YRDHHYRHPEYCG [PADI4_3_K10E K10E]: the log2 enrichment score is -1.11.
The value for YRDCHYRHPKYCG [PADI4_3_H4C H4C] was -3.15; that for YRDRHYRHPKYCG [PADI4_3_H4R H4R] was 2.48.
The value for YRDHHCRHPKYCG [PADI4_3_Y6C Y6C] was -3.47; that for YRKHHYRHPKYCG [PADI4_3_D3K D3K] was -3.84; that for YRDHSYRHPKYCG [PADI4_3_H5S H5S] was -3.98.
For YRDHEYRHPKYCG [PADI4_3_H5E H5E] the value was -4.25.
With YRCHHYRHPKYCG [PADI4_3_D3C D3C], the log2 enrichment score is -4.3.
Turning to YRDHHYRHEKYCG [PADI4_3_P9E P9E], the log2 enrichment score is -1.89.
As for YSDHHYRHPKYCG [PADI4_3_R2S R2S], the log2 enrichment score was -2.91.
Regarding YRDHHYRHDKYCG [PADI4_3_P9D P9D], the log2 enrichment score is -2.06.
The value for YRDHCYRHPKYCG [PADI4_3_H5C H5C] was -4.
The value for YRDHHYRHRKYCG [PADI4_3_P9R P9R] was -1.83; that for YRDHHYRHPKYCG [PADI4_3_D3D D3D] was 0; that for YRDHHYRHSKYCG [PADI4_3_P9S P9S] was -1.69.
The value for YRDHHYRHPKRCG [PADI4_3_Y11R Y11R] was -3.96.
On to YRDHHYRHPKYCG [PADI4_3_K10K K10K], for which the log2 enrichment score is 0.
The value for YRDEHYRHPKYCG [PADI4_3_H4E H4E] was -3.05.
The value for YRDHHYRKPKYCG [PADI4_3_H8K H8K] was -3.86; that for YDDHHYRHPKYCG [PADI4_3_R2D R2D] was -3.75; that for YRDHHYRHPKYCG [PADI4_3_H4H H4H] was 0.
As for YRDHHKRHPKYCG [PADI4_3_Y6K Y6K], the log2 enrichment score was -1.84.
For YCDHHYRHPKYCG [PADI4_3_R2C R2C] the value was -2.34; for YRDHHYRDPKYCG [PADI4_3_H8D H8D], -3.82; for YRDHHRRHPKYCG [PADI4_3_Y6R Y6R], -0.786.
For YRDKHYRHPKYCG [PADI4_3_H4K H4K] the value was -2.3; for YRDHHYRHKKYCG [PADI4_3_P9K P9K], -1.76.
For YRDHHYRHPKCCG [PADI4_3_Y11C Y11C] the value was -3.92.
On to YRDHHYCHPKYCG [PADI4_3_R7C R7C], for which the log2 enrichment score is -0.84.
Take YRDHHYRHPRYCG [PADI4_3_K10R K10R]: the log2 enrichment score was -0.238.
The value for YRDHHYRHPKDCG [PADI4_3_Y11D Y11D] was -3.74; that for YRDHHYRHPKYCG [PADI4_3_R2R R2R] was 0.
Consider YRDHHDRHPKYCG [PADI4_3_Y6D Y6D], for which the log2 enrichment score is -2.27.
The value for YRDHHYDHPKYCG [PADI4_3_R7D R7D] was 0.031.
The value for YRDHHYRRPKYCG [PADI4_3_H8R H8R] was -3.15; that for YRDHKYRHPKYCG [PADI4_3_H5K H5K] was -2.71; that for YRDHHYRSPKYCG [PADI4_3_H8S H8S] was -2.81.
The value for YRDHHSRHPKYCG [PADI4_3_Y6S Y6S] was -2.21; that for YRRHHYRHPKYCG [PADI4_3_D3R D3R] was -2.94.
Consider YRDHHYRCPKYCG [PADI4_3_H8C H8C], for which the log2 enrichment score is -2.95.
Regarding YEDHHYRHPKYCG [PADI4_3_R2E R2E], the log2 enrichment score was -2.93.
The value for YRHHHYRHPKYCG [PADI4_3_D3H D3H] was -3.57.
Turning to YRDHHYRHPKKCG [PADI4_3_Y11K Y11K], the log2 enrichment score is -4.77.
For YRDHHYRHCKYCG [PADI4_3_P9C P9C] the value was -2.79.
For YREHHYRHPKYCG [PADI4_3_D3E D3E] the value was -2.84; for YRDHDYRHPKYCG [PADI4_3_H5D H5D], -4.15.
For YRDHHYSHPKYCG [PADI4_3_R7S R7S], the log2 enrichment score was -0.05.
The value for YRDDHYRHPKYCG [PADI4_3_H4D H4D] was -4.33; that for YRDHRYRHPKYCG [PADI4_3_H5R H5R] was -3.55.
The value for YRDHHYKHPKYCG [PADI4_3_R7K R7K] was -0.44; that for YRDHHYEHPKYCG [PADI4_3_R7E R7E] was -0.753; that for YRDHHYREPKYCG [PADI4_3_H8E H8E] was -3.8.
The value for YRDHHYRHPDYCG [PADI4_3_K10D K10D] was -2.34; that for YKDHHYRHPKYCG [PADI4_3_R2K R2K] was 0.59.
